# This is a sample that favours compounds with a hit; in the whole collection about 22% have one here.
# CYP2C19 inhib = inhibitors of human CYP2C19; P33261; CYP2C19 Supersomes, luciferin-H EGE luminescence, 30 min; inhibition, % at 5 µM; 96,000 compounds, 21% hits;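 active means CYP2C19 inhibition above a set limit at 5 µM in the primary screen, cut at about 50% in these data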;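 further: plate controls were negative control wells for no effect and 2.5 mM tranylcypromine positive control for full effect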
# Target sequence (P33261 whole entry, looked up): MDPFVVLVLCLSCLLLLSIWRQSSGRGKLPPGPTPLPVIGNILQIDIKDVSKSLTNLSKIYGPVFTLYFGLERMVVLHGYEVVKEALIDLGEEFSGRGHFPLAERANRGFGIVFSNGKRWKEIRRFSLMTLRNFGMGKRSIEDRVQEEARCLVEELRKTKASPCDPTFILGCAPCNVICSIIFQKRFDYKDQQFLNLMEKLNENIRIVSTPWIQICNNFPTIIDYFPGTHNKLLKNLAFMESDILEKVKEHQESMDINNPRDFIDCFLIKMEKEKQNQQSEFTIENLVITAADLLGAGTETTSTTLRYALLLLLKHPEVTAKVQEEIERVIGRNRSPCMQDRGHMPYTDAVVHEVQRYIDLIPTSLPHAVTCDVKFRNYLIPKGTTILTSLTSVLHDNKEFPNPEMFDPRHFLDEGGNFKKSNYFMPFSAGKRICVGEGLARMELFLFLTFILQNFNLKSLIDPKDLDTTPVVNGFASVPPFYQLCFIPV
# CYP2C19 act = cytochrome P450 2C19 (human) activation. P33261. recombinant CYP2C19, luciferin-H EGE luminescence; active compounds read high; 0 = fully inhibited enzyme, 1 = untreated enzyme. activation factor at 5 µM. 96,000 tested, under 10 active;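 active means activation factor of at least 2 at 5 µM in the primary screen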;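 further: 0 = wells with 2.5 mM tranylcypromine and 1 = vehicle-only wells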
# Measles CPE = protection of cells from measles virus. protection (pct of control), % at 4 µM. AID 841. 140,000 compounds, 1.5% hits. Measles virus-infected cells, CPE protection, absorbance; in the data active means protection mostly above about 24%, no sharp cut-off; inactive means mostly below about 26%
# CYP2C9 inhib = human CYP2C9 inhibition; P11712; CYP2C9 Supersomes, luciferin-H conversion, luminescence; inhibition, % at 5 µM; 96,000 compounds, 20% hits; AID 777;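 active means blocking of liver enzyme CYP2C9 beyond about 50% at 5 µM, limit read from the data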
# CYP2C9 act = CYP2C9 (human) activation; recombinant CYP2C9, luciferin-H conversion, luminescence; active compounds read high; factor 1 = untreated enzyme, 0 = blocked; activation factor at 5 µM; 96,000 compounds, 1.4% hits; AID 1024;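 active means activation factor of 2 or more for CYP2C9 at a 5 µM dose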;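 further: 0 = sulfaphenazole-blocked wells and 1 = vehicle-only wells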
# * marks the source's active call; other numbers are inactive results; · = not tested or not shown.
SMILES,CYP2C19 inhib,CYP2C19 act,Measles CPE,CYP2C9 inhib,CYP2C9 act
CCCn1c(/N=C/c2c[nH]c3ccccc23)nc2ccccc21,4,1,4,15,0.8
COc1cc(C)c(S(=O)(=O)NCc2ccc3c(c2)OCO3)cc1C,100*,0,3,84*,0.2
CC(OC(=O)CN(C)S(=O)(=O)c1ccc(Cl)cc1)C(=O)Nc1ccc(N2CCOCC2)cc1 (configuration not stated),9,0.9,6,-7,1.1
CC(C)(C)NC(=O)CN(C(=O)CNC(=O)c1cccs1)c1ccc2c(c1)OCCO2,14,0.9,8,80*,0.2
O=C(COC(=O)c1cccs1)Nc1ccccc1,57*,0.4,8,14,0.9
CN(c1ccccc1C(=O)Nc1cccc(Cl)c1Cl)S(C)(=O)=O,65*,0.4,2,28,0.7
CCc1c(C)nc2ncnn2c1N1CCC(C(=O)NCc2cccc(OC)c2)CC1,6,0.9,4,-2,1
Cc1ccc(N/C=C/C(=O)c2sc(-c3ccccc3)nc2C)cc1,8,0.9,14,21,0.8
COC(=O)c1[nH]c2cc(OC)c(OC)cc2c1NC(=O)c1cccc(OC)c1,6,0.9,8,59*,0.4
Cc1ccc2ccc(S(=O)(=O)n3nc(C)cc3C)cc2c1,61*,0.4,15,-16,1.2
CCOC(=O)c1cc(C(=O)OCC)c2cc(Br)ccc2n1,47,0.5,9,64*,0.4
Cc1ccccc1CNC(=O)Nc1cccs1,72*,0.3,30,45,0.5
Cn1c(=O)n(CCCOc2ccc(Br)cc2)c2ccccc21,70*,0.3,19,8,0.9
O=Cc1cn(-c2ccccc2)nc1-c1cc2cc(O)ccc2oc1=O,6,0.9,3,81*,0.2
O=C(c1cc2ccccc2oc1=O)N1CCCC1,-12,1.1,10,-44,1.4
Cc1nc(C)n(CC(O)COc2ccc3cc(Br)ccc3c2)n1 (configuration not stated),36,0.6,13,-6,1.1
O=C(CNCC1CCCO1)Nc1ccccc1N1CCOCC1 (configuration not stated),-4,1,6,14,0.9
NS(=O)(=O)c1ccc(CNC(=O)c2ccc(Br)o2)cc1,-13,1.1,25,-9,1.1
COc1ccccc1NC(=O)CSc1nnc(C)n1Cc1ccccc1,52*,0.5,16,-3,1
CCc1c(C(=O)Nc2cc(C)cc(C)c2)[nH]c(C)c1C(C)=O,44,0.6,6,60*,0.4
Cc1cccc(N2CCN(C(=O)c3ccc(Cl)c(S(=O)(=O)NCc4ccco4)c3)CC2)c1C,32,0.7,4,76*,0.2
Cc1cc(Cl)cc(Br)c1OCCCN1C(=O)NC(C)(C)C1=O,90*,0.1,0,39,0.6
Cc1ccc2c(n1)sc1c(N)ncnc12,-6,1.1,7,-3,1
N=c1c2c(-c3ccccc3)c(-c3ccccc3)n(Cc3ccco3)c2ncn1CCCn1ccnc1,·,·,5,·,·
COc1cccc(C(=O)N2CCSC2=S)c1,62*,0.4,11,-26,1.3
SMILES,CYP2C19 inhib,CYP2C19 act,Measles CPE,CYP2C9 inhib,CYP2C9 act
O=C(CCC(=O)Nc1ccc(Oc2ccccc2)cc1)NCCO,8,0.9,7,9,0.9
CCOC(=O)C1=C(CC)OC(N)=C(C#N)C1c1cccs1 (configuration not stated),53*,0.5,29,45,0.6
Cc1ccc2c(c1)nnn2C1CCN(C(=O)NC23CC4CC(CC(C4)C2)C3)CC1,55*,0.5,3,3,1
C=CCn1c(SCC(=O)NCC2CCCO2)nnc1C1CCCCC1 (configuration not stated),8,0.9,8,15,0.9
COCc1nnc(NC(=O)c2ccc(S(=O)(=O)N(C)C3CCCCC3)cc2)o1,-4,1,18,76*,0.2
S=c1oc(-c2ccncc2)nn1CCc1ccncc1,99*,0,20,85*,0.1
O=C(c1ccc(COc2c(F)c(F)c(F)c(F)c2F)o1)N1CCN(Cc2ccc3c(c2)OCO3)CC1,·,·,15,·,·
COc1ccc2c(c1)C(=NO)c1cc(OC)ccc1-2,5,0.9,9,96*,0
CCOc1ccc(N(CC(=O)Nc2cccc(N(C)S(C)(=O)=O)c2)S(=O)(=O)c2ccccc2)cc1,·,·,4,·,·
COc1ccc(C2(O)CCN(C(=O)c3ccc4c(c3)OCO4)CC2)cc1,30,0.7,14,37,0.6
CCn1c(C)nc2cc(C(=O)N/N=C/c3ccc(O)cc3)ccc21,·,·,5,·,·
O=C(N/N=C\c1ccc(-c2ccccc2[N+](=O)[O-])o1)C1COc2cc3ccccc3cc2O1 (configuration not stated),41,0.6,6,53*,0.5
O=C(CC(=O)NC1CCCCC1)N/N=C/c1ccccc1Cl,·,·,6,·,·
COCCOC(=O)c1[nH]c2c(c1C)C(=O)C(C(=O)OC)C(C)C2 (configuration not stated),18,0.8,2,18,0.8
COc1ccc(OCC(=O)N2CCN(C(=O)c3cccc4ccccc34)CC2)cc1,2,1,13,3,1
COCCn1c(SCC(=O)N2CCCc3ccccc32)nc2ccccc2c1=O,96*,0,2,96*,0
COc1cccc(-c2cn3nc(C)c(C)nc3n2)c1,83*,0.2,13,50,0.5
CC(C)c1c(O)nc(SCc2ccccc2)[nH]c1=O,5,0.9,3,52*,0.5
CCOc1ccccc1NC1=CC(=O)CC(c2ccccc2)C1 (configuration not stated),50,0.5,2,7,0.9
COc1ccc(/C=N/NC(=O)c2cccc([N+](=O)[O-])c2)cc1OC(=O)c1ccc(C)cc1,36,0.6,19,54*,0.5
CCC(C(=O)NC(C)CCc1ccco1)n1nc(C)n2c(cc3occc32)c1=O (configuration not stated),·,·,2,·,·
CCSc1nnc([C@H](C)NC(=O)OC(C)(C)C)o1,42,0.6,8,14,0.9
CCN(CC)c1ccc(C(=O)OCC(=O)Nc2sccc2C#N)cc1,·,·,16,·,·
COc1cccc(Nc2nc(-c3cccc(N4C(=O)c5ccccc5C4=O)c3)cs2)c1,26,0.7,6,62*,0.4
CCOC(=O)c1cccnc1SC(CC)C(=O)NCc1ccco1 (configuration not stated),68*,0.3,12,70*,0.3
SMILES,CYP2C19 inhib,CYP2C19 act,Measles CPE,CYP2C9 inhib,CYP2C9 act
c1cc(-c2ccncc2)ccn1,·,·,4,·,·
OC(COc1ccc(Br)cc1)CN1CCOCC1 (configuration not stated),21,0.8,35,3,1
CCCOc1ccccc1C1NC(=O)NC(C)=C1C(=O)OCCOC (configuration not stated),54*,0.5,22,22,0.8
Brc1c(CSc2nnc(-c3ccco3)o2)nc2ccccn12,78*,0.2,13,-122,2.2*
O=C(Nc1nc(=O)n(C(=O)C2CC2)s1)c1ccccc1,-3,1,11,80*,0.2
CC(=O)c1cccc(S(=O)(=O)N2CCN(c3nc4cc(C)cc(C)c4cc3C#N)CC2)c1,58*,0.4,24,67*,0.3
